In the supplement of paper PMC13172266:

Tests used:
Experiment in all cases: cell proliferation relative to vehicle (% of vehicle); higher = less growth inhibition
Settings in all cases: 72 h
[1] = system: U2932 TK216-resistant clone 2
Summary of the method: (§1)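 Growth medium with 10% FBS at 37°C and 5% CO2 was used to culture U2932, an ABC-DLBCL line, in parental form and as two clones rendered resistant to an ETS-targeting agent by repeated exposure over almost a year. These cells received compounds from a 348-member targeted inhibitor library at 500 nM or 50 nM for 72 h, followed by 4 h of MTT, a 25% SDS stop and an absorbance read on a Cytation 3. The percentage of proliferating cells is reported relative to DMSO vehicle.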

[2] = system: U2932 TK216-resistant clone 3
Summary of the method: as §1

U2932 parental = system: U2932 parental
Summary of the method: as §1

C[C@@H](O[C@H]1OCCN(Cc2n[nH]c(=O)[nH]2)[C@H]1c1ccc(F)cc1)c1cc(C(F)(F)F)cc(C(F)(F)F)c1 [Aprepitant]
cell proliferation ([1]; 50 nM): 109
cell proliferation ([1]; 500 nM): 106
cell proliferation ([2]; 50 nM): 101
cell proliferation ([2]; 500 nM): 97.4
cell proliferation (U2932 parental; 50 nM): 108
cell proliferation (U2932 parental; 500 nM): 98.5

O=c1ncccn1[C@@H]1O[C@H](CO)[C@@H](O)[C@H]1O [Zebularine]
cell proliferation ([1]; 50 nM): 111
cell proliferation ([1]; 500 nM): 95.5
cell proliferation ([2]; 50 nM): 102
cell proliferation ([2]; 500 nM): 99.9
cell proliferation (U2932 parental; 50 nM): 105
cell proliferation (U2932 parental; 500 nM): 102

FC(F)c1nc2ccccc2n1-c1nc(N2CCOCC2)nc(N2CCOCC2)n1
cell proliferation ([1]; 50 nM): 95.8
cell proliferation ([1]; 500 nM): 42.5
cell proliferation ([2]; 50 nM): 93.6
cell proliferation ([2]; 500 nM): 46
cell proliferation (U2932 parental; 50 nM): 89.9
cell proliferation (U2932 parental; 500 nM): 46.8

CCCCCOC(=O)Nc1nc(=O)n([C@@H]2O[C@H](C)[C@@H](O)[C@H]2O)cc1F [Capecitabine]
cell proliferation ([1]; 50 nM): 103
cell proliferation ([1]; 500 nM): 105
cell proliferation ([2]; 50 nM): 104
cell proliferation ([2]; 500 nM): 108
cell proliferation (U2932 parental; 50 nM): 99.9
cell proliferation (U2932 parental; 500 nM): 98.3

CC(C)CCN1c2nc(Nc3cc(F)c(O)c(F)c3)ncc2N(C)C(=O)C1C (centres undefined)
cell proliferation ([1]; 50 nM): 114
cell proliferation ([1]; 500 nM): 99.9
cell proliferation ([2]; 50 nM): 106
cell proliferation ([2]; 500 nM): 91.3
cell proliferation (U2932 parental; 50 nM): 105
cell proliferation (U2932 parental; 500 nM): 97.3

O=C(Nc1c[nH]nc1-c1nc2ccc(CN3CCOCC3)cc2[nH]1)NC1CC1
cell proliferation ([1]; 50 nM): 90.5
cell proliferation ([1]; 500 nM): 67.5
cell proliferation ([2]; 50 nM): 75.8
cell proliferation ([2]; 500 nM): 60.1
cell proliferation (U2932 parental; 50 nM): 69.3
cell proliferation (U2932 parental; 500 nM): 54.2

Cc1cc(N2CCOCC2)cc2[nH]c(-c3c(NC[C@@H](O)c4cccc(Cl)c4)cc[nH]c3=O)nc12
cell proliferation ([1]; 50 nM): 110
cell proliferation ([1]; 500 nM): 96
cell proliferation ([2]; 50 nM): 100
cell proliferation ([2]; 500 nM): 92.8
cell proliferation (U2932 parental; 50 nM): 102
cell proliferation (U2932 parental; 500 nM): 100

CC(=O)Nc1ccc(NC(=S)NC(=O)c2ccc(C(C)(C)C)cc2)cc1 [Tenovin-1]
cell proliferation ([1]; 50 nM): 105
cell proliferation ([1]; 500 nM): 95.1
cell proliferation ([2]; 50 nM): 107
cell proliferation ([2]; 500 nM): 102
cell proliferation (U2932 parental; 50 nM): 102
cell proliferation (U2932 parental; 500 nM): 98.7

O=NN(CCCl)C(=O)NC1CCCCC1 [Lomustine]
cell proliferation ([1]; 50 nM): 112
cell proliferation ([1]; 500 nM): 103
cell proliferation ([2]; 50 nM): 111
cell proliferation ([2]; 500 nM): 105
cell proliferation (U2932 parental; 50 nM): 101
cell proliferation (U2932 parental; 500 nM): 114

COc1cc(Nc2ncc(F)c(Nc3ccc4c(n3)N(COP(=O)(O)O)C(=O)C(C)(C)O4)n2)cc(OC)c1OC [Fostamatinib (R788)]
cell proliferation ([1]; 50 nM): 96.7
cell proliferation ([1]; 500 nM): 92.8
cell proliferation ([2]; 50 nM): 97.2
cell proliferation ([2]; 500 nM): 95
cell proliferation (U2932 parental; 50 nM): 96.7
cell proliferation (U2932 parental; 500 nM): 93.6

Cc1ccc(-c2cc(C(F)(F)F)nn2-c2ccc(S(N)(=O)=O)cc2)cc1 [Celecoxib]
cell proliferation ([1]; 50 nM): 99.8
cell proliferation ([1]; 500 nM): 95.6
cell proliferation ([2]; 50 nM): 104
cell proliferation ([2]; 500 nM): 98.7
cell proliferation (U2932 parental; 50 nM): 101
cell proliferation (U2932 parental; 500 nM): 100

Cc1ccc(C(=O)N(CCCN)[C@@H](c2nc3cc(Cl)ccc3c(=O)n2Cc2ccccc2)C(C)C)cc1
cell proliferation ([1]; 50 nM): 13
cell proliferation ([1]; 500 nM): 10.8
cell proliferation ([2]; 50 nM): 7.24
cell proliferation ([2]; 500 nM): 5.07
cell proliferation (U2932 parental; 50 nM): 9.61
cell proliferation (U2932 parental; 500 nM): 10.2

Cc1cc(Nc2cc(N3CCN(C)CC3)nc(/C=C/c3ccccc3)n2)n[nH]1
cell proliferation ([1]; 50 nM): 82
cell proliferation ([1]; 500 nM): 66.1
cell proliferation ([2]; 50 nM): 97.6
cell proliferation ([2]; 500 nM): 48.9
cell proliferation (U2932 parental; 50 nM): 93
cell proliferation (U2932 parental; 500 nM): 46

O=C(O)c1ccc(Nc2ncc3c(n2)-c2ccc(Cl)cc2C(c2c(F)cccc2F)=NC3)cc1
cell proliferation ([1]; 50 nM): 104
cell proliferation ([1]; 500 nM): 80.2
cell proliferation ([2]; 50 nM): 112
cell proliferation ([2]; 500 nM): 86.2
cell proliferation (U2932 parental; 50 nM): 99.6
cell proliferation (U2932 parental; 500 nM): 65.5

Cc1ccc2c(=O)c3cccc(CC(=O)O)c3oc2c1C [DMXAA (Vadimezan)]
cell proliferation ([1]; 50 nM): 110
cell proliferation ([1]; 500 nM): 99.3
cell proliferation ([2]; 50 nM): 101
cell proliferation ([2]; 500 nM): 95.3
cell proliferation (U2932 parental; 50 nM): 101
cell proliferation (U2932 parental; 500 nM): 99.2

NC(=O)NO [Hydroxyurea]
cell proliferation ([1]; 50 nM): 103
cell proliferation ([1]; 500 nM): 94.7
cell proliferation ([2]; 50 nM): 102
cell proliferation ([2]; 500 nM): 103
cell proliferation (U2932 parental; 50 nM): 92.2
cell proliferation (U2932 parental; 500 nM): 97.8

CCO[C@@H]1OC(=O)C[C@@H]1NC(=O)[C@@H]1CCCN1C(=O)[C@@H](NC(=O)c1ccc(N)c(Cl)c1)C(C)(C)C
cell proliferation ([1]; 50 nM): 105
cell proliferation ([1]; 500 nM): 105
cell proliferation ([2]; 50 nM): 101
cell proliferation ([2]; 500 nM): 102
cell proliferation (U2932 parental; 50 nM): 95.4
cell proliferation (U2932 parental; 500 nM): 98.2

Oc1cccc(-c2nc(N3CCOCC3)c3oc4ncccc4c3n2)c1
cell proliferation ([1]; 50 nM): 97.4
cell proliferation ([1]; 500 nM): 45.4
cell proliferation ([2]; 50 nM): 94.2
cell proliferation ([2]; 500 nM): 46.3
cell proliferation (U2932 parental; 50 nM): 92.1
cell proliferation (U2932 parental; 500 nM): 48

CCOC(=O)C1=C(N)Oc2ccc(Br)cc2C1C(C#N)C(=O)OCC (centres undefined)
cell proliferation ([1]; 50 nM): 103
cell proliferation ([1]; 500 nM): 95.7
cell proliferation ([2]; 50 nM): 109
cell proliferation ([2]; 500 nM): 100
cell proliferation (U2932 parental; 50 nM): 98.4
cell proliferation (U2932 parental; 500 nM): 97.6

C[C@@H](N)[C@H]1CC[C@H](C(=O)Nc2ccncc2)CC1
cell proliferation ([1]; 50 nM): 98.8
cell proliferation ([1]; 500 nM): 102
cell proliferation ([2]; 50 nM): 100
cell proliferation ([2]; 500 nM): 103
cell proliferation (U2932 parental; 50 nM): 94.8
cell proliferation (U2932 parental; 500 nM): 97.7

O=C(CCCCCCNC(=O)c1cnc(N(c2ccccc2)c2ccccc2)nc1)NO [Rocilinostat (ACY-1215)]
cell proliferation ([1]; 50 nM): 104
cell proliferation ([1]; 500 nM): 104
cell proliferation ([2]; 50 nM): 110
cell proliferation ([2]; 500 nM): 96.5
cell proliferation (U2932 parental; 50 nM): 98.5
cell proliferation (U2932 parental; 500 nM): 92.2

CCCCNc1ncc2c(-c3ccc(CN4CCN(C)CC4)cc3)cn([C@H]3CC[C@H](O)CC3)c2n1
cell proliferation ([1]; 50 nM): 95.5
cell proliferation ([1]; 500 nM): 71.1
cell proliferation ([2]; 50 nM): 92
cell proliferation ([2]; 500 nM): 65.6
cell proliferation (U2932 parental; 50 nM): 91.3
cell proliferation (U2932 parental; 500 nM): 62.7

Cn1nnc2c(C(N)=O)ncn2c1=O [Temozolomide]
cell proliferation ([1]; 50 nM): 110
cell proliferation ([1]; 500 nM): 110
cell proliferation ([2]; 50 nM): 107
cell proliferation ([2]; 500 nM): 100
cell proliferation (U2932 parental; 50 nM): 98.8
cell proliferation (U2932 parental; 500 nM): 96.5

Nc1nc(N)c2nc(-c3cccc(O)c3)c(-c3cccc(O)c3)nc2n1
cell proliferation ([1]; 50 nM): 103
cell proliferation ([1]; 500 nM): 100
cell proliferation ([2]; 50 nM): 110
cell proliferation ([2]; 500 nM): 96.6
cell proliferation (U2932 parental; 50 nM): 99
cell proliferation (U2932 parental; 500 nM): 99.2
